Vaccinia mCherry – vaccinia inhibition (mCherry reporter). actives 0.63% (n = 310,000). Vaccinia virus mCherry reporter infection, fluorescence. AID 720579. Potency, µM (top dose mostly 36.5 µM), without a hit: at the top dose activity change, negative = inhibition, usual class: inhibitors; calls by dose curve; tested in A549 cells; further: nearly all actives have a fitted effect of over 35% in size
VACV Venus inh – inhibitors of vaccinia virus (Venus reporter); Vaccinia virus Venus reporter expression, fluorescence; Potency, µM (titrated, usually from 36.5 µM), without a hit: at the top dose activity change, negative = inhibition, hits mostly inhibitors; actives 0.46% (n = 330,000); AID 720580; calls by dose curve; tested in A549 cells; further: nearly all actives have a fitted effect of over 30% in size
AMA1-RON2 inh – inhibitors of Plasmodium falciparum AMA1-RON2 interaction; AlphaScreen AMA1-biotinylated RON2 peptide binding; Potency, µM (highest dose often 58.2 µM), without a hit: at the highest dose activity change, negative = inhibition, hits mostly inhibitors; actives 0.2% (n = 360,000); AID 720542;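 further: 0% = vehicle wells and -100% = peptide control; nearly all actives have a fitted effect of over 45% in size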
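AMA1 (3D7) with his tag at 25 nM final met compounds first, then biotinylated RON2 peptide at 25 nM; detection used donor plus acceptor beads, 10 µg/mL apiece, read by AlphaScreen after 30 min at room temperature.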
Pf growth 48h – inhibits P. falciparum growth in the first generation, 48 h; P. falciparum luciferase growth in erythrocytes, 48 h; Potency, µM (titrated, usually from 28.7 µM), for the others: at the top dose activity change, negative = inhibition, actives largely listed as inhibitors; actives 5.9% (n = 310,000); AID 504832
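Cell-based growth assay: transgenic P. falciparum expressing firefly luciferase, cultured in red cells within RPMI 1640 containing 0.5% w/v Albumax, 24 mM bicarbonate and gentamycin. A drop in luciferase activity indicates inhibition.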
Pf growth 96h – P. falciparum growth inhibition at 96 hour, primary screen for plastid delayed-death inhibitors; P. falciparum luciferase reporter growth, 96 h; Potency, µM (titrated, usually from 28.7 µM), for inactives: top-dose activity change, negative = inhibition, usual class: inhibitors; AID 504834; actives 6.9% (n = 320,000)
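96 h incubation, 37 C, 5% CO2, of luciferase-reporter P. falciparum-infected RBCs (2% hematocrit, 0.05% parasitemia final) with test compounds; endpoint luminescence.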
Active calls of the source: *; i = inactive; ? = inconclusive; · = no result shown; [ ] = remark or other dose. An excerpt weighted towards active compounds, which were near 8.7% of everything screened. Unless noted, the call rests on the fitted dose curve; in most records, active means well fitted curve in the direction sought with a large enough effect; inconclusive means small, poorly fitted or top-dose-only effect, or another doubt; inactive means no such curve, though single readings can be large; an effect the other way counts as inactive or inconclusive. Unless noted, on the % scale 0 is the no-effect control and ±100 the full control effect; potency means the concentration at half of the fitted maximal effect.

SMILES | Vaccinia mCherry | VACV Venus inh | AMA1-RON2 inh | Pf growth 48h | Pf growth 96h
O=C(c1ccc2c(c1)OCO2)N(Cc1cccs1)C1(C(=O)NC2CCCCC2)CCCCC1 | 16µM* | ? | -17% | ? | 61%
CC(=O)c1ccccc1-c1ccc2c(c1)CC(CNC(=O)c1cc(C)on1)O2 (stereo not given) | -20% | -5% | · | · | ·
COc1ccc(-c2nn(-c3ccccc3)cc2/C=N/N=C(N)N)cc1OC | ? | ? | -16% | 1.7µM* | 1.9µM*
O=c1[nH]c(SCc2c(F)cccc2Cl)nc2c1CCC2 | -12% | -7% | · | · | ·
Cc1ccccc1OCC(O)Cn1c(SC(C)C)nc2c1c(=O)[nH]c(=O)n2C (stereo not given) | · | · | -29% | ? | 10µM*
CCOC(=O)c1ccc(COC(=O)c2ccc3c(c2)-c2ccccc2C3=O)cc1 | -14% | -5% | -1% | 51% | 79%
O=C(c1ccc(Cl)cc1)C1CCCN(Cc2cccc3cccnc23)C1 (stereo not given) | ? | ? | -5% | 9.3µM* | -5%
CCC(C)(C)NC(=O)C(c1cccn1C)N(Cc1ccccc1)C(=O)Cn1nnc2ccccc21 (stereo not given) | -20% | -9% | 8% | -5% | -23%
CCCc1nnc(N2C(=O)c3oc4ccc(F)cc4c(=O)c3C2c2ccc(C(=O)OC)cc2)s1 (stereo not given) | -3% | -2% | · | · | ·
O=C1c2ccccc2C(Nc2cccnc2)N1Cc1ccccc1 (stereo not given) | 2% | 0% | ? | · | 10µM*
COc1cccc(C(=O)C2CCCN(Cc3cccc(C)n3)C2)c1 (stereo not given) | -3% | -2% | 5% | 2.9µM* | ?
Cc1cc(N2CCN(Cc3nc(-c4ccc(F)cc4)oc3C)CC2)cc(C)n1 | -27% | -24% | 0% | ? | 12µM*
CCC1CN(CCNC(=O)c2cccc(C(=O)OC)c2)Cc2cc(OC)ccc2O1 (stereo not given) | -14% | -3% | · | · | ·
Cc1ccc(Cn2c(=N)n(CC(O)COc3ccccc3)c3ccccc32)cc1 (stereo not given) | ? | ? | 6% | · | 1.7µM*
Cc1c(NC(=O)c2ccc(Cl)cc2)cc(C(C)C)c(O)c1S(=O)(=O)c1ccccc1 | -4% | -15% | · | · | ·
O=[N+]([O-])c1cc(NS(=O)(=O)c2ccc(Cl)nc2)ccc1Cl | ? | -17% | 14% | ? | 1%
Cc1ccccc1-n1c(SCC(=O)c2c(N)n(C)c(=O)n(C)c2=O)nc2sc3c(c2c1=O)CCCC3 | -1% | -16% | -12% | 3.7µM* | 0.93µM*
C=CCOC(=O)C(C#N)c1nc2ccccc2nc1N1CCC(C(=O)OCC)CC1 (stereo not given) | -16% | -25% | 5% | 1.2µM* | 56%
Cc1ccc(-c2nn(-c3ccccc3)cc2C=C2SC(=S)N(CCS(=O)(=O)O)C2=O)cc1 | -2% | -14% | 32µM* | · | ·
CC(C)(C)NC(=O)c1ccc2c(c1)C1C3CCC(C3)C1C(c1ccccc1)N2 (stereo not given) | -9% | -29% | 1%[11.6 µM] | ? | 18%
Cc1cc(C(=O)NCC2CCC3(CCN(Cc4ccc5ccccc5c4)CC3)O2)n(C)n1 (stereo not given) | -8% | -29% | · | · | ·
O=C(NC1CC(=O)N(c2ccc(F)cc2)C1)c1ccc2c(c1)OCO2 (stereo not given) | -1% | -16% | · | · | ·
NC(CCc1ccccc1)c1csc(Nc2cnccn2)n1 (stereo not given) | 10µM* | ? | 98% | · | ·
CCCn1c2ccccc2c2cnn(CC(=O)NCCCN3CCN(c4ccccc4)CC3)c(=O)c21 | -4%[7.34 µM] | -7%[7.34 µM] | -2% | 8% | 0.33µM*
COc1ccc(Nc2ncnc3c2c(-c2ccccc2)cn3-c2ccc(C)c(Cl)c2)cc1OC | -5% | -1% | · | · | ·
OC(c1cccs1)(c1cccs1)C1C[N+]2(CF)CCC1CC2 (stereo not given) | -7% | -6% | 6% | 10µM* | 2.3µM*
Cc1ccc(C(=O)N/C(=C\c2sccc2C)C(=O)NCc2ccco2)cc1 | · | -6% | 5% | 8% | 3.3µM*
CC(C)Oc1ccc(C2CC(=O)NC2=O)cc1 (stereo not given) | i | -12% | 0% | 24% | 4.1µM*
N#CC(=C1C=C(Br)C(=NO)C=C1Cl)c1cccc2ccccc12 | ? | ? | 14µM* | · | ·
O=C(Cn1nc(-c2ccccc2)ccc1=O)N1CCOCC1 | i | -3% | 2% | · | ·

Screening data as filed in PubChem.
